Laboratory results from PubChem BioAssay (NCI).
About 79,000 compounds went through this panel and 15% of them were active in at least one assay; those are over-represented in the sample as a whole. The source made the active and inactive calls. Cut-off read from the data, not from the text of the source: active = growth inhibition above about 70%; inactive = the rest.

How the values were obtained:
[1] = NCI Yeast Anticancer Drug Screen. Data for the wt1 strain (AID 149);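 note: 0% = growth of vehicle-treated wt1 cultures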; conditions: S. cerevisiae wt1 strain (SPY 50644) growth inhibition, hits give high values
How it was run: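 Yeast wt1 strain exposed to compounds; growth inhibition measured relative to vehicle-treated controls.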

[2] = NCI Yeast Anticancer Drug Screen. Data for the rad50EPP+ strain (AID 151);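 note: 0% = growth of vehicle-treated control cultures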; conditions: S. cerevisiae rad50 mutant strain, hits give high values
How it was run: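 Growth inhibition read against vehicle controls in rad50EPP+ yeast, a strain altered in DNA damage repair, after compound exposure.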

[3] = NCI Yeast Anticancer Drug Screen. Data for the mgt1 strain (AID 153); conditions: S. cerevisiae mgt1 mutant growth inhibition, hits give high values
How it was run: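 mgt1 yeast grown with test compound; read-out is growth inhibition versus vehicle-treated cultures.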

[4] = NCI Yeast Anticancer Drug Screen. Data for the rad50 strain (AID 155);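 note: 0% = growth of vehicle-only cultures of the same strain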; conditions: S. cerevisiae rad50 strain growth inhibition, hits give high values
How it was run: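 Yeast carrying a defined DNA repair defect were exposed to test compounds, and growth was compared with vehicle-treated controls to give percent inhibition.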

[5] = NCI Yeast Anticancer Drug Screen. Data for the mec2-1 strain (AID 157); conditions: S. cerevisiae mec2-1 strain, hits give high values
How it was run: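 Yeast mec2-1 mutant treated with compound. Readout: growth inhibition vs vehicle controls.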

[6] = NCI Yeast Anticancer Drug Screen. Data for the rad14 strain (AID 159);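 note: 0% = growth of vehicle-treated control cultures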; conditions: S. cerevisiae rad14 strain growth inhibition, hits give high values
How it was run: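 Yeast cells carrying a defined DNA-repair defect were exposed to compounds, and growth inhibition was calculated relative to vehicle-treated control cultures.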

[7] = NCI Yeast Anticancer Drug Screen. Data for the sgs1 mgt1 strain (AID 161);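 note: 0% = growth of cultures given vehicle only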; conditions: S. cerevisiae sgs1 mgt1 strain, hits give high values
How it was run: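 Mutant yeast exposed to compound; growth scored against vehicle-only wells.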

[8] = NCI Yeast Anticancer Drug Screen. Data for the CLN2oe strain (AID 163);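 note: 0% = growth of vehicle-only control cultures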; conditions: S. cerevisiae CLN2oe strain, hits give high values
How it was run: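 Read-out: yeast growth inhibition, expressed relative to vehicle-only controls. The strain bears an engineered cell-cycle alteration.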

[9] = NCI Yeast Anticancer Drug Screen. Data for the cln2 rad14 strain (AID 165);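 note: 0% = growth equal to vehicle treated cultures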; conditions: S. cerevisiae cln2 rad14 strain, hits give high values
How it was run: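 cln2 rad14 yeast strain; compound exposure; growth inhibition read vs vehicle controls.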

[10] = NCI Yeast Anticancer Drug Screen. Data for the bub3 strain (AID 167); conditions: S. cerevisiae bub3 mutant strain, hits give high values
How it was run: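 Compounds were applied to a genetically altered yeast strain carrying a cell-cycle control defect. Growth inhibition was scored against vehicle-treated controls.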

[11] = NCI Yeast Anticancer Drug Screen. Data for the wt2 strain (AID 169);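 note: 0% = growth of vehicle-treated yeast cultures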; conditions: S. cerevisiae wt2 strain growth inhibition, hits give high values
How it was run: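 Read-out: growth inhibition versus vehicle-treated control cultures after compound exposure of the yeast strain.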

[12] = NCI Yeast Anticancer Drug Screen. Data for the sgs1 strain (AID 173);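 note: 0% = growth of vehicle-only control cultures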; conditions: S. cerevisiae sgs1 mutant, hits give high values
How it was run: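 Read-out: yeast growth inhibition relative to vehicle controls, following compound exposure of a strain with a defined DNA repair/cell cycle alteration.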

[13] = NCI Yeast Anticancer Drug Screen. Data for the mlh1 rad18 strain (AID 175); conditions: S. cerevisiae mlh1 rad18 strain growth inhibition, hits give high values
How it was run: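 Yeast w/ defined DNA-repair lesions; compound exposure; growth vs vehicle controls → % inhibition.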

[14] = NCI Yeast Anticancer Drug Screen. Data for the rad18 strain (AID 177); conditions: S. cerevisiae rad18 mutant growth inhibition, hits give high values
How it was run: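 Readout: growth inhibition vs vehicle controls. Cells: genetically altered yeast strain, DNA repair defect.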

[15] = NCI Yeast Anticancer Drug Screen. Data for the mlh1 strain (AID 171);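 note: 0% = growth of vehicle-treated control cultures of the same strain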; conditions: S. cerevisiae mlh1 strain growth inhibition, hits give high values
How it was run: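 Read-out: growth inhibition versus vehicle controls. Strain: engineered yeast with a defined DNA repair or cell cycle defect, compound-treated.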

[16] = at 5.0 µM (retest, dose inferred, filed as 0.5)
[17] = at 50.0 µM (retest, dose inferred, filed as 5.0)

Measured: growth inhibition

O=C1OC(/C=C/c2ccccc2)Sc2ccccc21 (stereo unspecified)
inactive: [1]; at 1.2 µM -3% | [1]; at 3.7 µM 0% | [1]; at 11.0 µM 1% | [1]; at 33.0 µM 2% | [1]; at 100.0 µM 8% | [2]; at 1.2 µM 5% | [2]; at 3.7 µM 5% | [2]; at 11.0 µM 13% | [2]; at 33.0 µM 18% | [2]; at 100.0 µM 23% | [3]; at 1.2 µM -1% | [3]; at 3.7 µM 2% | [3]; at 11.0 µM 4% | [3]; at 33.0 µM 10% | [3]; at 100.0 µM 44% | [4]; at 1.2 µM 3% | [4]; at 3.7 µM 4% | [4]; [16] -16% | [4]; at 11.0 µM 10% | [4]; at 33.0 µM 14% | [4]; [17] 1% | [4]; at 50.0 µM -0.5% | [4]; at 100.0 µM 27% | [5]; at 1.2 µM -3% | [5]; at 3.7 µM -3% | [5]; [16] 10% | [5]; at 11.0 µM 0% | [5]; at 33.0 µM 10% | [5]; [17] 8% | [5]; at 50.0 µM 29.8% | [5]; at 100.0 µM 24% | [6]; at 1.2 µM 1% | [6]; at 3.7 µM 0% | [6]; at 11.0 µM 4% | [6]; at 33.0 µM 12% | [6]; at 100.0 µM 23% | [7]; [16] 3% | [7]; [17] 7% | [7]; at 50.0 µM 30.9% | [8]; at 1.2 µM 0% | [8]; at 3.7 µM 2% | [8]; at 11.0 µM -1% | [8]; at 33.0 µM 3% | [8]; at 100.0 µM 17% | [9]; [16] -34% | [9]; [17] -47% | [9]; at 50.0 µM -26.9% | [10]; at 1.2 µM 5% | [10]; at 3.7 µM 11% | [10]; [16] 7% | [10]; at 11.0 µM 33% | [10]; at 33.0 µM 46% | [10]; [17] 50% | [10]; at 100.0 µM 62% | [11]; at 1.2 µM -2% | [11]; at 3.7 µM -8% | [11]; at 11.0 µM -2% | [11]; at 33.0 µM 1% | [11]; at 100.0 µM 10% | [12]; at 1.2 µM 0% | [12]; at 3.7 µM 2% | [12]; at 11.0 µM 6% | [12]; at 33.0 µM 12% | [12]; at 100.0 µM 25% | [13]; [16] 11% | [13]; [17] 27% | [13]; at 50.0 µM 32.9% | [14]; at 1.2 µM 1% | [14]; at 3.7 µM 4% | [14]; at 11.0 µM 7% | [14]; at 33.0 µM 19% | [14]; at 100.0 µM 43%
active: [10]; at 50.0 µM 89.3%

Nc1nc(Nc2ccccc2)nc(Nc2ccccc2)n1
inactive: [1]; at 1.2 µM -3% | [1]; at 3.7 µM -10% | [1]; at 11.0 µM -12% | [1]; at 33.0 µM -15% | [2]; at 1.2 µM 1% | [2]; at 3.7 µM -6% | [2]; at 11.0 µM 21% | [2]; at 33.0 µM 28% | [2]; at 100.0 µM 50% | [3]; at 1.2 µM -1% | [3]; at 3.7 µM -7% | [3]; at 11.0 µM -3% | [3]; at 33.0 µM 2% | [4]; at 1.2 µM -6% | [4]; at 3.7 µM -10% | [4]; [16] 4% | [4]; at 11.0 µM -6% | [4]; at 33.0 µM 11% | [4]; [17] 7% | [5]; at 1.2 µM -1% | [5]; at 3.7 µM 1% | [5]; [16] -2% | [5]; at 11.0 µM -1% | [5]; at 33.0 µM -2% | [5]; [17] 21% | [6]; at 1.2 µM 5% | [6]; at 3.7 µM 1% | [6]; at 11.0 µM 1% | [6]; at 33.0 µM 36% | [7]; [16] 3% | [7]; [17] 66% | [8]; at 1.2 µM -7% | [8]; at 3.7 µM -6% | [8]; at 11.0 µM -6% | [8]; at 33.0 µM -3% | [9]; [16] -4% | [9]; [17] 8% | [10]; at 1.2 µM -4% | [10]; at 3.7 µM -3% | [10]; [16] -5% | [10]; at 11.0 µM -8% | [10]; at 33.0 µM 5% | [10]; [17] 32% | [11]; at 1.2 µM -15% | [11]; at 3.7 µM -8% | [11]; at 11.0 µM -7% | [11]; at 33.0 µM 66% | [15]; at 1.2 µM -6% | [15]; at 3.7 µM -2% | [15]; at 11.0 µM -3% | [15]; at 33.0 µM 35% | [12]; at 1.2 µM -10% | [12]; at 3.7 µM -3% | [12]; at 11.0 µM 6% | [12]; at 33.0 µM 57% | [13]; [16] 0% | [13]; [17] 58% | [14]; at 1.2 µM -1% | [14]; at 3.7 µM 5% | [14]; at 11.0 µM 2% | [14]; at 33.0 µM 31%
active: [1]; at 100.0 µM 81% | [3]; at 100.0 µM 92% | [4]; at 50.0 µM 93.5% | [4]; at 100.0 µM 93% | [5]; at 50.0 µM 85.8% | [5]; at 100.0 µM 81% | [6]; at 100.0 µM 95% | [7]; at 50.0 µM 94% | [8]; at 100.0 µM 87% | [9]; at 50.0 µM 81.2% | [10]; at 50.0 µM 91.5% | [10]; at 100.0 µM 95% | [11]; at 100.0 µM 96% | [15]; at 100.0 µM 97% | [12]; at 100.0 µM 97% | [13]; at 50.0 µM 96.5% | [14]; at 100.0 µM 96%
